Test results reported in PubChem BioAssay (NCI).
Several values for one entry are separate records, joined by “and”; a condition that tells them apart may be missing. Equal entries are not always repeated. Compounds without any hit were thinned out: in the full panel of roughly 83,000, 20% have a hit.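 48-hour exposure, single concentration, 96-well plates; percent growth endpoint where 0 means no net growth. Active: below 10.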 Values without a mark were called inactive. Activity calls are given as the source filed them.

How the values were obtained:
Experiment in all cases: NCI-60 one-dose screen, 48 h (100 = growth as untreated, 0 = no growth, -100 = all killed)
Settings in all cases: 10 µM unless noted
NCI-H23 lung = test system: NCI-H23 lung
NCI-H226 lung = test system: NCI-H226 lung
NCI-H322M lung = test system: NCI-H322M lung
HOP-62 NSCLC = test system: HOP-62 NSCLC
NCI-H460 lung = test system: NCI-H460 lung
NCI-H522 lung = test system: NCI-H522 lung
A549/ATCC NSCLC = test system: A549/ATCC NSCLC
786-0 renal = test system: 786-0 renal
COLO 205 colon = test system: COLO 205 colon
DU-145 prostate = test system: DU-145 prostate
K-562 leukemia = test system: K-562 leukemia
MALME-3M melanoma = test system: MALME-3M melanoma
MDA-MB-231 breast = test system: MDA-MB-231 breast
RXF 393 renal = test system: RXF 393 renal
SF-268 CNS = test system: SF-268 CNS
SF-295 CNS = test system: SF-295 CNS
SF-539 CNS = test system: SF-539 CNS
UACC-257 melanoma = test system: UACC-257 melanoma
M14 melanoma = test system: M14 melanoma
HOP-92 NSCLC = test system: HOP-92 NSCLC

| Compound | growth (NCI-H23 lung) | growth (NCI-H226 lung) [%] | growth (NCI-H322M lung) | growth (HOP-62 NSCLC) | growth (NCI-H460 lung) | growth (NCI-H522 lung) | growth (A549/ATCC NSCLC) | growth (786-0 renal) | growth (COLO 205 colon) | growth (DU-145 prostate) | growth (K-562 leukemia) | growth (MALME-3M melanoma) | growth (MDA-MB-231 breast) | growth (RXF 393 renal) | growth (SF-268 CNS) | growth (SF-295 CNS) | growth (SF-539 CNS) | growth (UACC-257 melanoma) | growth (M14 melanoma) | growth (HOP-92 NSCLC) |
| --- | --- | --- | --- | --- | --- | --- | --- | --- | --- | --- | --- | --- | --- | --- | --- | --- | --- | --- | --- | --- |
| COc1cc(NC2CCCCC2O)c2nc(-c3ccc(Cl)cc3)ccc2c1 (configuration not stated) | 84.2% and 98.5% | 90 | 88.8% and 88.2% | 109% and 108% | 41.2% and 57.9% | 65.7% and 89.5% | 69% and 73.5% | 42.4% and 77.6% | 93.2% and 110% | 95.3% and 95% | 44.8% | 72.5% and 124% | 44.6% and 78.1% | 39.3% and 67.9% | 77.5% and 84% | 51.5% and 54.3% | 105% and 93.9% | 101% and 105% | 45.8% and 79.9% | – |
| CC(C)(C)c1cc(C(C)(C)c2ccccc2)cc(Cc2cc(C(C)(C)c3ccccc3)cc(C(C)(C)C)c2O)c1O | 108% | 90.9 | 97.1% | 108% | 105% | – | 101% | 103% | 123% | 123% | 48% | 97.4% | 105% | 95.5% | 98.4% | 116% | 101% | 105% | 116% | 55.1% |
| COc1ccc(C(c2cc(OC)c(OC)c(OC)c2)n2ccnc2)cc1O (configuration not stated) | 38.9% | 68.7 | 48.2% | 29.5% | 6.11% (active) | – | 12.8% | 20% | -9.99% (active) | 12.9% | 8% (active) | 66.6% | 34.8% | -5.38% (active) | 39.6% | -3.02% (active) | 9.52% (active) | 37.8% | 0.908% (active) | 25.8% |
| O=C1C(c2c[nH]c3ccccc23)=C(c2coc3cc(Br)ccc23)C(=O)N1O | 93.1% | 87.1 | 97.1% | 104% | 97.2% | – | 98.4% | 94.6% | 117% | 107% | 93.8% | 107% | 85.9% | 105% | 98.6% | 95.3% | 106% | 100% | 101% | 92.1% |
| CN(C)C(=O)c1cc2cnc(Nc3ccc(-c4csc5c(=S)cc(N6CCOCC6)oc45)cc3)nc2n1C1CCCC1 | 7.49% (active) | 15.8 | 18.4% | 6.1% (active) | 3.26% (active) | – | 5.94% (active) | 9.52% (active) | -33.9% (active) | 16.9% | 10% | 17.8% | 10.2% | -53.9% (active) | 11.1% | 1.23% (active) | -24.5% (active) | 4.13% (active) | 7.51% (active) | -5.69% (active) |
| COc1ccc(-c2cc(-c3cc(OC)c(OC)c(OC)c3)c(C#N)c(=O)n2CCCCC(=O)O)cc1 | 96.7% | 104 | 98.4% | 96.8% | 96% | – | 93.9% | 97.5% | 115% | 98.2% | 88% | 114% | 81.6% | 99.2% | 86.9% | 95% | 94.4% | 103% | 98% | 93.6% |
| Cc1ccc(-c2nc([P+](c3ccccc3)(c3ccccc3)c3ccccc3)c(Nc3ccccc3)o2)cc1 | -6.49% (active) | 20.2 | 4.01% (active) | -16.4% (active) | -45.3% (active) | – | 4.95% (active) | -24.5% (active) | -62.8% (active) | 13.2% | 0.731% (active) | -44.1% (active) | -36.5% (active) | -31.7% (active) | 10.6% | -21% (active) | -76.6% (active) | -13.5% (active) | -40.4% (active) | -14.4% (active) |
| Cc1nonc1-c1ccc2c(c1)OCO2 | 91.5% and 112% | 94.3 | 113% and 124% | 123% and 106% | 106% | – | 90.6% and 98.2% | 104% and 107% | 114% and 140% | 94.4% and 109% | 101% | 116% and 142% | 96.8% and 110% | 96.8% and 99.4% | 89.9% and 95% | 91.4% and 101% | 111% and 95.7% | 104% and 111% | 110% and 108% | – |
| COc1ccc(-c2ccccc2)cc1-c1c(Nc2cc(Cl)cc(Cl)c2O)c(=O)c1=O | 2.65% (active) | 19.3 | 11.3% | 2.04% (active) | 7.61% (active) | – | 8.72% (active) | 17.3% | 48.1% | 20.5% | 13.5% | -19.4% (active) | 15% | -13% (active) | 18.3% | -6.58% (active) | 12.7% | 2.86% (active) | 24.6% | -24.5% (active) |
| COc1c(O)c(O)cc2c3c(oc12)CC(c1ccc2c(c1)OCO2)CC3=O (configuration not stated) | 69.4% | 80 | 73.2% | 71.4% | 25% | – | 60.7% | 52.1% | 119% | 68.8% | 17.2% | 95.7% | 70.5% | 105% | 53.9% | 101% | 67.6% | 55.3% | 23.3% | 71.7% |
| CNC(=O)c1cc(Oc2ccc3nc(NC(=O)Nc4ccc(C(F)(F)F)cc4)sc3c2)ccn1 | 63.4% | 85.6 | 80.5% | 67.4% | 33.4% | – | 1.79% (active) | 35.4% | 58.7% | 48.9% | 76.3% | 20.8% | 63.5% | 85.5% | 65% | 63.2% | 82.2% | 86.7% | 35.8% | 74.4% |
| O=C(CCl)n1nnnc1Cc1ccccc1 | 102% | 104 | 102% | 90.2% | 108% | – | 92.2% | 95% | 111% | 110% | 83.4% | 106% | 92.9% | 112% | 106% | 90.7% | 92.2% | 88.7% | 98.6% | 102% |
